A selection: hits, their analogues and other compounds. The true share with any hit is near 2.5%.
rRNA inh HTS: reduced GFP signal of wild-type E. coli, primary screen, bacterial rRNA inhibitor project, GFP/RFP fluorescence, OD600, single point | E. coli WT GFP vs humanized-ribosome RFP mutants, 24 h; stronger effect = lower value; DMSO median 0, no signal -100 | GFP signal change (wild-type ribosome), % (test concentration not listed) | hit rate 1.6% among 350,000 | AID 720706, 2013;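 active means significant combined selectivity score with lowered wild-type GFP, culture density cut under 30%, mutant RFP and density less affected; inactive means any of these conditions unmet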
MLL AF4-AF9 inh: inhibitors of AF4 peptide binding to AF9, primary screen, biochemical, AlphaScreen, biotin-AF4 peptide, FLAG-AF9, single point | Protein AF-9 (Homo sapiens), P42568 | inhibition, % at 10 µM | AID 651704, 2012 | hit rate 0.47% among 350,000;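 active means every replicate reaching a set inhibition limit, whatever the replicate mean, cut at about 25% in these data; inconclusive means mean inhibition reaches that limit but some replicates miss it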;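 further: 0% = plate neutral control median and 100% = total signal loss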
Target sequence (P42568 whole entry, looked up): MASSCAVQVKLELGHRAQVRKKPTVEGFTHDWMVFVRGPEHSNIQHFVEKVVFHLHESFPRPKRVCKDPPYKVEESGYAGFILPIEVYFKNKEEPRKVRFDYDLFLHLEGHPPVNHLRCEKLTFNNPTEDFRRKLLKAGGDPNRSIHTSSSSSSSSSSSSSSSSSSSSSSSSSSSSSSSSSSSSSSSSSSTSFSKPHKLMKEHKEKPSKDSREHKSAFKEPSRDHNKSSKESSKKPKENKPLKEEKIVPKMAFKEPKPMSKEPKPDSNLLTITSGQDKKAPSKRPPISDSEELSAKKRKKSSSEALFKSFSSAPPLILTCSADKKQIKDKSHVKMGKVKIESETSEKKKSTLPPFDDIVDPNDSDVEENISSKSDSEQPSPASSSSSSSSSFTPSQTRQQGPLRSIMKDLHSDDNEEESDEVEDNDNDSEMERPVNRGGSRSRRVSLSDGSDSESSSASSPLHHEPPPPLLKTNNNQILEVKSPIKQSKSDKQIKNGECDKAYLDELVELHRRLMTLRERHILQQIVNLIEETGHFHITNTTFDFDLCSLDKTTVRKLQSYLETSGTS
RAD52 anneal inh: RAD52 DNA annealing inhibitors, primary screen, biochemical, FRET, single point, set 2. inhibition, % at 18.7 µM. hit rate 0.46% among 360,000. recombinant RAD52 DNA annealing, FRET fluorescence. AID 651710, 2012. DNA repair protein RAD52 homolog (Homo sapiens), P43351;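 active means every replicate showing at least 50% inhibition; inconclusive means mean inhibition at least 50% but not in every replicate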
Casp6 inh: human caspase-6 inhibitors, primary screen, biochemical, VEID-R110 fluorescence, single point, set 2; P55212; purified caspase-6, Z-VEID-R110 cleavage fluorescence; inhibition, % at 12.5 µM; hit rate 0.53% among 350,000;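 active means mean inhibition across replicates at least about 35%, with every replicate also reaching that limit, limit read from the data; inconclusive means only one of the two criteria met; inactive means neither criterion met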;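 further: 0% = median of neutral control wells and 100% = no fluorescence left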
NSD2 inh: NSD2 histone methyltransferase inhibitors, primary screen, biochemical, AlphaScreen, single concentration, set 2; Histone-lysine N-methyltransferase NSD2 (Homo sapiens), O96028; NSD2 peptide methylation, 120 min; inhibition, % at 12.5 µM; hit rate 0.54% among 310,000; AID 743445, 2014; in the data active means inhibition above about 50%
HepG2 cytotox: cytotoxicity in HepG2 cells, dose response, cytotoxicity control, cell-based, CellTiter-Glo luminescence, cherry-pick, set 4 | shares compounds with rRNA inh HTS | HepG2 viability, ATP luminescence, 72 h | activity change, negative = cytotoxicity, unspecified at 26 µM | 30 tested, under 10 active | AID 743480, 2014;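 active means compounds whose fitted half-maximal signal-loss concentration is at most twice their highest valid dose; inconclusive means flat curve with 30 to 70% signal loss, or poor fit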
AID977621: growth inhibition of wild-type GFP E. coli, dose response, H69 mutant RFP, cherry-pick. shares compounds with rRNA inh HTS. E. coli wild-type GFP strain growth, fluorescence, 24 h. activity change, negative = inhibition at 50 µM. 1,900 tested, under 10 active;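 active means Wild-type ribosome reporter drop at least double the humanized mutant ribosome reporter drop, growth loss under a set limit; inconclusive means no clear call, values can overlap the other calls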;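 further: wild-type GFP and H69 mutant RFP strains grown together 50/50 in each well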
AID977628: E. coli growth inhibition, wild-type GFP versus h24 humanized RFP strain, dose response, h24 mutant RFP vs wild-type GFP, cherry-pick; shares compounds with rRNA inh HTS; E. coli WT GFP strain growth, fluorescence, 24 h; 1,900 tested, under 10 active; activity change, negative = inhibition at 50 µM;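 active means compound lowering the normal-ribosome reporter at least twice as much as the humanized-ribosome reporter, growth loss under a set limit; inconclusive means no clear call, values can overlap the other calls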;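 further: wild-type GFP and h24 humanized RFP strains co-cultured 1 to 1 per well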
Starred values were filed as active, the others as inactive.

How did CC(=O)N1c2ccc(S(=O)(=O)N3CCC(C(=O)NCc4ccc(C)cc4)CC3)cc2CC1C (centres undefined) do in these assays?
rRNA inh HTS: 7.8; MLL AF4-AF9 inh: -1.2; RAD52 anneal inh: -2.9; Casp6 inh: 4.4

Results for COc1ccc(CN(C)C[C@H]2Oc3ccc(NC(=O)Cc4ccccc4)cc3C(=O)N([C@@H](C)CO)C[C@H]2C)cc1 ?
rRNA inh HTS: -2.9; MLL AF4-AF9 inh: -2.0; RAD52 anneal inh: 5.9; Casp6 inh: -7.1

How did Cc1cc(C(=O)COC(=O)CNC(=O)c2ccccc2)c(C)n1CC1CCCO1 (centres undefined) do in these assays?
rRNA inh HTS: -19.6*; MLL AF4-AF9 inh: 1.3; RAD52 anneal inh: -8.9; Casp6 inh: -3.3; NSD2 inh: 3.5; AID977621: -4.91; AID977628: -9.97

What do the screens show for `O=C(NC[C@@H]1CC[C@H]2[C@H](CN2Cc2cccc(Cl)c2)O1)C1CCC1`?
MLL AF4-AF9 inh: -3.0; RAD52 anneal inh: 2.1; Casp6 inh: -2.3

What do the screens show for `CS(=O)(=O)N(CC(=O)N1CCc2ccccc2C1)c1cccc(Br)c1`?
rRNA inh HTS: -22.6*; MLL AF4-AF9 inh: -0.9; RAD52 anneal inh: -9.9; Casp6 inh: 2.9; NSD2 inh: 25.4; AID977621: -7.29; AID977628: inconclusive

Results for COc1cccc(C(=O)Nc2cc(C)nn2-c2ccccc2)c1OC ?
rRNA inh HTS: -34.2*; MLL AF4-AF9 inh: 3.7; RAD52 anneal inh: -9.5; Casp6 inh: 0.9; NSD2 inh: -2.8; HepG2 cytotox: 13.5

Results for CCN(C(=O)c1ccnc(C(C)(C)C)c1)c1ccccc1 ?
rRNA inh HTS: -34.1*; MLL AF4-AF9 inh: 1.0; RAD52 anneal inh: -10.6; Casp6 inh: -3.9; NSD2 inh: -3.1; AID977628: inconclusive

How did O=C(C1CCOCC1)N1CC(=O)N2[C@H](C1)[C@H](c1ccc(/C=C/c3ccccc3)cc1)[C@@H]2CO do in these assays?
rRNA inh HTS: -0.6; MLL AF4-AF9 inh: 1.4; RAD52 anneal inh: 2.7; Casp6 inh: 2.8

How did NC(=NCCc1c[nH]c2ccccc12)NS(=O)(=O)c1ccc2ccccc2c1 do in these assays?
NSD2 inh: -0.5

Results for O=C(Nc1ccc(F)cc1)N1CCCCN2[C@H](CO)[C@H](c3ccc(-c4ccncc4)cc3)[C@H]2C1 ?
rRNA inh HTS: -3.0; MLL AF4-AF9 inh: 4.5; RAD52 anneal inh: 34.8; Casp6 inh: 3.8

What do the screens show for `CC(C)(Nc1ccccc1)C(=O)c1ccccc1`?
rRNA inh HTS: -20.2*; MLL AF4-AF9 inh: -5.3; RAD52 anneal inh: -20.2; Casp6 inh: 3.6; NSD2 inh: -1.9; AID977621: -2.9; AID977628: inconclusive

What do the screens show for `C[C@@H]1CCCCO[C@@H](CN(C)C(=O)CCCN(C)C)[C@@H](C)CN([C@H](C)CO)C(=O)c2cc(NC(=O)Nc3cccc4ccccc34)ccc2O1`?
rRNA inh HTS: 3.0; MLL AF4-AF9 inh: -5.3; RAD52 anneal inh: 19.9; Casp6 inh: -0.5; AID977621: -1.83; AID977628: inconclusive

Results for C[C@@H]1CN([C@@H](C)CO)C(=O)c2cc(NC(=O)c3ccncc3)ccc2O[C@@H](C)CCCCO[C@@H]1CN(C)Cc1ccncc1 ?
rRNA inh HTS: -1.4; MLL AF4-AF9 inh: -3.3; RAD52 anneal inh: -6.3; Casp6 inh: 1.4

What do the screens show for `Cc1cc([N+](=O)[O-])nn1CC(=O)Nc1cc(F)ccc1F`?
rRNA inh HTS: -18.2*; MLL AF4-AF9 inh: -0.6; RAD52 anneal inh: 3.6; Casp6 inh: 1.9; NSD2 inh: -2.9; AID977621: -15.6; AID977628: inconclusive

What do the screens show for `CCCCOc1ccc(C)cc1CN(CCO)CCO`?
NSD2 inh: -0.6

How did C[C@@H]1CN([C@@H](C)CO)C(=O)c2cccc(NC(=O)CCCCCC(=O)Nc3ccccc3N)c2O[C@@H]1CN(C)Cc1ccc(Oc2ccccc2)cc1 do in these assays?
rRNA inh HTS: -3.3; MLL AF4-AF9 inh: 1.5; RAD52 anneal inh: 36.8; Casp6 inh: -1.7

What do the screens show for `O=C(C[C@@H]1CC[C@@H](NC(=O)c2ccncc2)[C@@H](CO)O1)Nc1ccccc1`?
rRNA inh HTS: -0.3; MLL AF4-AF9 inh: -1.3; RAD52 anneal inh: -4.1; Casp6 inh: 0.2

Results for Cc1ccc(-c2c[n+](CC(=O)OCc3ccccc3)c3n2CCC3)cc1 ?
rRNA inh HTS: -14.4*; MLL AF4-AF9 inh: 3.5; RAD52 anneal inh: 2.1; Casp6 inh: -1.1; NSD2 inh: -1.7; AID977621: -20.2; AID977628: -8.44

What do the screens show for `O=C(COc1ccc(Br)cc1)Nc1ccc(C(=O)Nc2ccccc2C(=O)O)cc1`?
rRNA inh HTS: -27.5*; MLL AF4-AF9 inh: -5.1; RAD52 anneal inh: -2.3; Casp6 inh: 0.0; NSD2 inh: 9.0; AID977621: -2.82; AID977628: -6.11

Results for COc1ccc(NC(=O)N(C)C[C@@H]2OCCCC[C@H](C)Oc3ccc(NC(=O)c4ccccc4)cc3C(=O)N([C@@H](C)CO)C[C@@H]2C)cc1 ?
rRNA inh HTS: -3.6; MLL AF4-AF9 inh: -2.1; RAD52 anneal inh: 7.6; Casp6 inh: 1.3

What do the screens show for `CC(OC(=O)COc1ccccc1)C(=O)NC1CCCC1` (centres undefined)?
rRNA inh HTS: -17.9*; MLL AF4-AF9 inh: -3.9; RAD52 anneal inh: 1.8; Casp6 inh: -248.1; NSD2 inh: -0.6; AID977628: -8.73

What do the screens show for `CO[C@H]1CC[C@H]2CCOc3c(C#N)cccc3C(=O)N(C)[C@H](C)C(=O)N(C)C[C@H]1O2`?
rRNA inh HTS: 1.5; MLL AF4-AF9 inh: -14.9; RAD52 anneal inh: 8.8; Casp6 inh: -1.4

What do the screens show for `CC(C)NC(=O)Nc1ccc2c(c1)C(=O)N(C)C[C@@H](C)[C@H](CN(C)C(=O)NC(C)C)O2`?
rRNA inh HTS: 1.4

Source: PubChem BioAssay (Broad Institute)
